Screening data from PubChem BioAssay.
The list is not random: actives were taken first. Their share in the collection is about 11%.
Pf growth 96h: inhibits malaria parasite growth, 96 h | P. falciparum luciferase reporter growth, 96 h | Potency, µM (titrated, usually from 28.7 µM), without a hit: top-dose activity change, negative = inhibition, most hits filed as inhibitors | actives 6.9% (n = 320,000) | AID 504834
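Luminescence readout: decreased luciferase signal marks inhibited growth of reporter-expressing P. falciparum in infected red cells (2% hematocrit, 0.05% parasitemia final), exposed to compound two generations (96 h, 37 C, 5% CO2).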
Pf growth 48h: inhibits P. falciparum growth in the first generation, 48 h; P. falciparum luciferase growth in erythrocytes, 48 h; Potency, µM (doses to about 28.7 µM), for the others: at the highest dose activity change, negative = inhibition, actives largely listed as inhibitors; actives 5.9% (n = 310,000)
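Read-out is firefly luciferase luminescence from an integrated reporter in P. falciparum, so falling signal marks reduced parasite growth. Infected erythrocytes were at 2% hematocrit and 0.1% parasitemia (final) in Albumax-supplemented RPMI 1640.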
AmpC inh detg: AmpC beta-lactamase inhibition with detergent present. AID 485294. P00811. actives 0.041% (n = 370,000). Potency, µM (series often up to 114 µM), for inactives: at the highest dose activity change, negative = inhibition, usual class: inhibitors. AmpC hydrolysis of nitrocefin, absorbance 480 nm, 0.01% Triton;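 note: 0% = no-compound wells and -100% = no-enzyme wells; nearly all actives have a fitted effect of over 25% in size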
Target sequence (P00811 whole entry, looked up): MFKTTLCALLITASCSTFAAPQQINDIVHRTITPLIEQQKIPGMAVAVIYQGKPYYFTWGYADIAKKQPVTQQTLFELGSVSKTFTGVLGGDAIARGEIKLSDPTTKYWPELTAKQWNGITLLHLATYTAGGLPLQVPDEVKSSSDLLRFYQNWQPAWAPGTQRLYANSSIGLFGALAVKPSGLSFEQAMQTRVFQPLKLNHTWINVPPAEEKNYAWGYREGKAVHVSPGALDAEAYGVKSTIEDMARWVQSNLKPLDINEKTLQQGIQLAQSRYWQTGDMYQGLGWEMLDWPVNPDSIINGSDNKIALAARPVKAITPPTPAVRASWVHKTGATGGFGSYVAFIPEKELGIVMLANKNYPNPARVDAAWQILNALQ
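AmpC (5.3 nM in the dispensed reagent) in 20 mM phosphate pH 7.0 with 0.01% (detergent screen) or 0.0001% Triton X-100 was preincubated with compounds for 15 min at room temperature. Nitrocefin was then added from an 800 uM solution, and hydrolysis was followed at 480 nm.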
HCV inhibitor: HCV inhibition. Huh7.5.1 HCVcc-Cre infection, luciferase reporter, 44 h. Potency, µM (top dose mostly 41.8 µM), for the others: at the top dose activity change, negative = inhibition, most hits filed as inhibitors. actives 3.4% (n = 340,000)
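HCVcc-Cre virus at an moi near 0.5 was added right after compound to cells cultured 4 h from seeding (1,000 cells/well). Luciferase activity was determined 44 h later, 15 min after substrate addition at RT.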
AMA1 RON2 block: AMA1-RON2 (P. falciparum) interaction inhibition | AlphaScreen AMA1-biotinylated RON2 peptide binding | actives 0.2% (n = 360,000) | Potency, µM (titrated, usually from 58.2 µM), without a hit: at the top dose activity change, negative = inhibition, actives largely listed as inhibitors;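 note: 0% = vehicle wells and -100% = peptide control; nearly all actives have a fitted effect of over 45% in size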
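AMA1 (3D7) with his tag at 25 nM final met compounds first, then biotinylated RON2 peptide at 25 nM; detection used donor plus acceptor beads, 10 µg/mL apiece, read by AlphaScreen after 30 min at room temperature.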
AmpC no deterg: blocks E. coli AmpC beta-lactamase in detergent-free assay. P00811. AmpC nitrocefin hydrolysis, absorbance 480 nm, 0.0001% Triton. Potency, µM (doses to about 57.1 µM), without a hit: at the highest dose activity change, negative = inhibition, actives largely listed as inhibitors. actives 0.52% (n = 330,000). AID 485341;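 note: plate controls were no compound for no effect and no enzyme for full effect; nearly all actives have a fitted effect of over 20% in size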
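20 mM phosphate pH 7.0 + 0.01% (detergent screen) or 0.0001% Triton X-100; 5.3 nM AmpC reagent; cpd preinc 15 min RT; nitrocefin (800 uM stock) to start; A480 q20 s × 4 min; Activity was normalised to no-enzyme and no-compound control wells.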
* hit, by the source's call; ? = inconclusive; · = no result given; [ ] = another dose, or the depositor's remark. Calls come from the whole dose curve; as a rule, active = well fitted curve in the direction sought with a large enough effect; inconclusive = small, poorly fitted or top-dose-only effect, or another doubt; inactive = no such curve, though single readings can be large; an effect the other way counts as inactive or inconclusive. Unless noted, % is set by controls: 0 for no effect and ±100 for the full control effect; potency is the fitted concentration of half-maximal effect.

SMILES	Pf growth 96h	Pf growth 48h	AmpC inh detg	HCV inhibitor	AMA1 RON2 block	AmpC no deterg
CCC(CC)C(=O)NC1CC(=O)N(c2ccc3c(c2)OCCO3)C1 (centres undefined)	·	·	1.7%	·	·	·
Cc1[nH]c2ccc3ccccc3c2c(=O)c1C/C=C/Cl	14.7µM*	-36.2%	?	?	11.2%	-30.9%
CCN(CC)S(=O)(=O)c1cc(NC(=O)C(C)N2CCc3ccccc32)ccc1C (centres undefined)	10.4µM*	?	-13.0%	?	-20.2%	-31.7%
COc1ccc(C2NC(=O)N(C)C3=C2C(=O)N(c2cccc(Cl)c2)C3)cc1 (centres undefined)	·	·	0.3%	·	·	·
Cc1cc(C)cc(OCCn2ccnc2)c1	0.0%	-10.7%	-1.3%	6.31µM*	-6.2%	-10.3%
Cc1ccc2c(c1)c1c(c(=O)n(-c3ccccc3C)c(=O)n1Cc1ccccc1F)n2C	·	·	9.5%	·	·	·
COc1cccc(-c2cc(C(F)(F)F)n3ncc(C(=O)N4CCc5ccccc5C4)c3n2)c1	42.6%	?	-3.0%	?	-2.0%	14.3%
CCOc1ccc(-c2nc(CSCC(=O)NCC3CCCO3)c(C)o2)cc1 (centres undefined)	13.1µM*	42.9%	1.0%	-18.5%	4.7%	71.5%
COc1cc(SC)ccc1C(=O)Nc1ccc(S(=O)(=O)Nc2nccc(C)n2)cc1	·	·	10.5%	·	·	·
COC(=O)[C@@]1(Cc2ccc(OC)cc2)[C@H]2c3cc(C(=O)N(C)C)n(CCc4ccc(OC)c(Br)c4)c3C[C@H]2CN1C(=O)c1ccccc1	2.08µM*	2.08µM*	-11.8%	6.4%[8.37 µM]	·	211.4%
CN1C(C)(C)CC(=NOC(=O)c2ccccc2)CC1(C)C	10.4µM*	-20.0%	-10.4%	9.6%	-0.2%	-9.0%
CCCCN(CC)C(=O)Cn1nc(C)c2c(C)n(-c3ccccc3)nc2c1=O	·	·	16.8%	·	·	·
COc1ccccc1CNC(=O)C1CCCN(C(=O)c2cnn(-c3ccc(F)cc3)c2-n2cccc2)C1 (centres undefined)	·	·	5.2%	·	·	·
COc1cccc(CN2c3ccccc3-c3nc(SCC(=O)Nc4cccc(C)c4)ncc3S2(=O)=O)c1	·	·	-3.9%	·	·	·
COc1cc(OC)c2c(C)c(CC(=O)NCCc3ccccc3OC)c(=O)oc2c1	·	·	0.2%	·	·	·
O=C(COC(=O)/C=C/c1cccc(C(F)(F)F)c1)NCc1ccc(F)cc1	44.0%	4.0%	0.8%	1.6%	-8.5%	-31.1%
CCOC(=O)C1=C(C)N(c2ccc(OCC)cc2)C(=O)/C1=C\c1ccco1	?	-20.0%	-7.6%	?	?	-11.9%
CCn1ccnc1CN1CCN(CC(C)C)C(CCO)C1 (centres undefined)	0.4%	6.5%	3.8%	-12.6%	7.3%	-12.1%
CCN(CC)S(=O)(=O)c1ccc2c(c1)nc(CN(C)C(=O)Nc1ccc(C)c(F)c1)n2C	·	·	11.6%	·	·	·
Cc1cc2oc(C(=O)N(Cc3ccc(N(C)C)cc3)Cc3ccco3)c(C)c2cc1Cl	·	·	24.5%	·	·	·
COc1cc2nc(SCc3cccc(Cl)c3)n3nc(CCn4nc(C)cc4C)nc3c2cc1OC	·	·	4.7%	·	·	·
C/C(=N\Nc1cc(-c2ccccc2)nc(-c2ccccc2)n1)c1ccc(O)c(C)c1	0.0%	?	5.8%	3.55µM*	-19.3%	-7.9%
Cn1cnc(S(=O)(=O)N2CCC(C(=O)N3CCN(c4ccccc4F)CC3)CC2)c1	·	·	19.5%	·	·	·
O=C(CN1CCC(n2nnc3cc(F)ccc32)CC1)Nc1ccccc1N1CCOCC1	-17.0%	1.65µM*	-7.4%	-8.7%	3.8%	67.8%
CC(C)c1ccc(NC(=O)C2CCN(S(=O)(=O)c3ccc4c(c3)NC(=O)CO4)CC2)cc1	7.3%	?	-1.6%	?	7.1%	-15.6%
SMILES	Pf growth 96h	Pf growth 48h	AmpC inh detg	HCV inhibitor	AMA1 RON2 block	AmpC no deterg
CCC(=O)N1CCN(c2ccc(NC(=O)c3cccs3)cc2)CC1	13.1µM*	-4.5%	-11.7%	7.3%	-1.6%	-15.4%
Cc1cc2nnn(-c3nnc(-c4ccccc4)c4ccccc34)c2cc1C	8.28µM*	?	-2.5%	-4.6%	-2.9%	-9.2%
Cc1c(/C=N/NC(=O)c2cccnc2)c2ccccn2c1C(=O)c1ccc(F)cc1	5.22µM*	9.28µM*	?	-0.9%	·	-34.9%
COc1cccc(N2C(=O)C(CC(=O)Nc3cccc(F)c3)N(C(C)C)C2=O)c1 (centres undefined)	·	·	6.5%	·	·	·
CN(C)c1nc(Nc2ccc(F)cc2)nc(Oc2ccc(F)cc2)n1	?	0.0%	-6.7%	1.3%	-8.4%	-34.0%
COc1ccc(CCNC(N)=S)cc1OC	10.4µM*	20.8%	-9.1%	30.4%	-7.2%	-15.8%
CC(=O)Nc1ccc(C2CC(c3ccc(Cl)cc3)=NN2c2ccccc2)cc1 (centres undefined)	4.65µM*	·	-9.9%	?	40.2%	23.4%
O=C(C[n+]1ccc(Cc2ccccc2)cc1)Nc1ccc([N+](=O)[O-])cc1Cl	11.9%	-29.9%	1.6%	-28.9%	-1.9%	39.4%
Cc1cc(C(=O)COc2ccccc2C(N)=O)c(C)n1CC1CCCO1 (centres undefined)	9.8%	75.6%	6.7%	1.78µM*	-0.6%	-16.5%
Cc1ccc(S(=O)(=O)c2nc(Nc3ccccc3N3CCOCC3)sc2Cl)cc1	?	?	-7.1%	10µM*	-13.0%	32.5%
CCOC(=O)c1sc(NC(=O)c2cc(-c3ccc(C)cc3)nc3ccccc23)c(C#N)c1C	13.8%	?	-0.3%	12.3%	10.8%	-54.0%
COc1ccc(-n2c(SCC(=O)Nc3ccc(C(N)=O)cc3)nc3ccccc3c2=O)cc1OC	?	-16.6%[0.00184 µM]	-2.9%	-14.4%	-4.6%	-1.8%
COc1ccccc1N1CCN(C(=O)c2cnn(C(C)(C)C)c2C2CCN(C(=O)OC(C)(C)C)CC2)CC1	·	·	18.6%	·	·	·
Cc1ccc(C)c(CSc2nc3ccncc3n2CC(=O)Nc2ccc(N(C)C)cc2)c1	·	·	15.9%	·	·	·
COc1ccc(Cl)cc1NC(=O)CN(C1CCCCC1)S(C)(=O)=O	?	1.5%	2.6%	4.47µM*	17.4%	50.1%
CN(c1ccccc1)S(=O)(=O)c1cccc(NC(=O)Cn2cnc3ccccc3c2=O)c1	-34.2%	·	-0.3%	2.82µM*	-6.6%	-22.2%
c1ccc(Nc2nc(-c3ccccn3)cs2)cc1	-47.6%	6.2%	4.1%	?	9.0%	·
COc1cccc(C(=O)N=c2sc3cc(S(C)(=O)=O)ccc3n2C)c1	13.1µM*	98.7%	-3.1%	-0.5%	6.1%	1.0%
O=C(CN1CCN(Cc2ccc(F)cc2Cl)S1(=O)=O)Nc1ccc(F)cc1	·	·	9.1%	·	·	·
Cc1cn2c(=O)c(S(=O)(=O)NCc3ccccc3Cl)c(C)nc2s1	·	·	4.4%	·	·	·
Cn1c(=O)[nH]c(=O)c2c1nc1n2CCN1c1ccccc1	·	·	-4.9%	·	·	·
CC(=O)N1CCc2c(sc3c2c(=O)n(-c2ccc(C)cc2)c(=O)n3Cc2c(F)cccc2Cl)C1	·	·	-1.4%	·	·	·
